# Laboratory results from PubChem BioAssay AID504467 (National Center for Advancing Translational Sciences (NCATS), 2011).
# Among all 330,000 compounds or so, about 7,700 (2.3%) were called active. Not shown: some 26% with an inconclusive outcome. This excerpt belongs to a sample that is enriched for actives. Unmarked numbers belong to inactive results. Calls come from the whole dose curve; as a rule, active = well fitted inhibition curve with a large enough effect; inconclusive = small, poorly fitted or top-dose-only effect, or effect the other way; inactive = flat fitted curve, though single readings scatter.
# Assay: qHTS screen for small molecules that inhibit ELG1-dependent DNA repair in human embryonic kidney (HEK293T) cells expressing luciferase-tagged ELG1; note: nearly all actives have a fitted effect of over 55% in size
# Details: HEK293T ELG1-luciferase reporter, luminescence, 16 h, DNA damage induced by 5-fluorouridine; series mostly up to 46.1 µM; activity change, negative = inhibition: at the top concentration
# In short: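 Overnight (16 hr) co-exposure of 2,000 cells/well to 5-fluorouridine and compound at 37 °C preceded detection. Luciferase was quantified via ONE-Glo luminescence; loss of signal denotes inhibition.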
# % is set by controls: 0 for no effect and ±100 for the full control effect; potency is the fitted concentration of half-maximal effect.
Structure (SMILES),"activity change, negative = inhibition [%]",Potency
CCCNC(=O)CCc1c(C)nc2c(c(C)nn2-c2ccc(C)cc2)c1C,-24,
COc1ccc(NC(=O)Cn2nnc(C(=O)NCCc3ccc(OC)c(OC)c3)c2N)cc1,-0.109,
C=CCn1c(SCn2nnc3ccccc3c2=O)nnc1-c1ccc(Cl)cc1,21.7,
COc1cccc2cc(C(=O)NCc3ccc(C)cc3)c(=N)oc12,12.2,
COc1ccc(NC(=O)N2CCCC(c3nc(-c4ccc(F)cc4)no3)C2)cc1 (stereo not given),-4.71,
CCOC(=O)N1CCN(Cc2nnc(-c3ccccc3Cl)o2)CC1,8.04,
COc1cc(C(O)c2nc3ccccc3n2C)cc(OC)c1OC (stereo not given),5.28,
COc1ccc2[nH]c3c(c2c1)CCN1C(=O)C(CC(=O)NCCCN(C)C)C[C@H](C(=O)N2CCOCC2)[C@@]31CCC1CCCC1 (stereo not given in full),10.8,
Cc1ccc(F)cc1NC(=O)CSCc1c(C)noc1C,23.3,
COc1ccccc1C(CNC(=O)c1cccc(NS(=O)(=O)c2ccc(Br)cc2)c1)N(C)C (stereo not given),-5.67,
CC(Oc1ccc(Cl)cc1Cl)C(=O)/C=C/N(C)C (stereo not given),2.25,
O=C(CCc1nc(-c2ccccc2)no1)Nc1cccc(C(=O)NC2CC2)c1,-26.2,
Cc1ccc(-c2ccc(=O)n(Cc3ccc(F)cc3Cl)n2)cc1,-0.564,
Cc1nnnn1/C(=C\c1ccccc1)C(=O)OCC(=O)N1CC2(C)CC1CC(C)(C)C2 (stereo not given),,20.6 µM (active)
CCn1ccnc1CN(C)C(=O)c1cc(COc2ccc(-n3cncn3)cc2)on1,1.51,
C[C@H]1CN([C@@H](C)CO)C(=O)Cc2cc(NC(=O)Cc3ccccc3)ccc2O[C@H]1CN(C)S(=O)(=O)c1cccs1,-24.8,
CCc1nnc(NC(=O)CSc2nc3c(c(=O)n2-c2ccccc2OC)SCC3)s1,,20.6 µM (active)
Cn1c(=O)c2c(nc(NCCc3ccccc3)n2Cc2ccccc2)n(C)c1=O,,23.1 µM (active)
COc1ccc(C(=O)N2CCc3cc(OC)c(OC)cc3C2c2cccc([N+](=O)[O-])c2)cc1 (stereo not given),-3.07,
CCCn1c(SCC(=O)N2CCc3ccccc32)nnc1-c1ccncc1,-8.3,

Structure (SMILES),"activity change, negative = inhibition [%]",Potency
COCCOC(=O)C1=C(C)N=c2s/c(=C\c3cccs3)c(=O)n2C1c1cccs1 (stereo not given),,14.6 µM (active)
COc1ccc(OC)c(C(=O)c2ccc(Cl)cc2)c1,0,
O=C(c1cn(-c2ccccc2)nc1-c1cccnc1)N1CCCCC1,-0.348,
CN1c2ccc(C=O)c3c(C=O)ccc(c23)N(C)C1(C)C,,6.51 µM (active)
O=C(Cc1cc(=O)[nH][nH]1)N/N=C/c1ccccc1[N+](=O)[O-],19.7,
Cn1cc(/C=C/c2nc3ccccc3c(=O)n2-c2cccc([N+](=O)[O-])c2)c2ccccc21,5.73,
O=C(Nc1ccc(S(=O)(=O)N2CCCCC2)cc1)c1cnccn1,-7.35,
Cc1ncoc1C(=O)N1CCCC(C(=O)c2ccc3c4c(cccc24)CC3)C1 (stereo not given),,16.4 µM (active)
CC(=O)c1ccc(S(=O)(=O)N(C)CCCC(=O)N(C)Cc2ccccc2F)cc1,-16.6,
O=C(COc1ccc(S(=O)(=O)N2CCCCC2)cc1)NCc1ccccn1,-4.87,
COc1cc(C(=O)Nc2oc(-c3ccccc3)c(-c3ccccc3)c2C#N)cc(OC)c1OC,,23.1 µM (active)
CCOc1ccc(NS(=O)(=O)c2ccc(Cl)c(C(=O)N(C)Cc3cccnc3)c2)cc1,-12.3,
CCOC(=O)c1c(-c2ccccc2)csc1NC(=S)NC(=O)c1ccccc1,-14,
Cc1cccn2c(=O)c3cc(C(=O)NCC4CCCO4)c(=N)n(Cc4ccc(F)cc4)c3nc12 (stereo not given),-23.9,
c1ccc2c(CSCc3nc4ccccc4[nH]3)cccc2c1,2.77,
CCOC(=O)C1=C(CCc2ccccc2)NC(=O)NC1c1ccc2ccccc2c1 (stereo not given),-12.5,
CCn1c(SCC(=O)Nc2ccc(C)cc2)nc2nc3c(cc2c1=O)CCCC3,,18.4 µM (active)
CC[C@]12c3[nH]c4ccc(Cl)cc4c3CCN1C(=O)[C@@H](CC(=O)NCCCOC)C[C@@H]2C(=O)N1CCN(C(=O)C2CC2)CC1,-3.04,
O=C(Nc1cccc(C(=O)NC2CC2)c1)c1ccc(F)c(S(=O)(=O)N2CCOCC2)c1,-9.6,
CCC(=O)Nc1nc(C)c(C(=O)Nc2cccc(Cl)c2)s1,4.34,

Structure (SMILES),"activity change, negative = inhibition [%]",Potency
FC(F)(F)c1ccc2c3n(nc2c1)CCN=C3c1ccc(Cl)cc1,20,
CCOC(=O)N1CCN(C(=O)c2ccc3c(=O)n(CCc4ccc(OC)c(OC)c4)c(=O)[nH]c3c2)CC1,-21.5,
COc1ccc(S(=O)(=O)N2CCCCC2)cc1NC(=O)C1CC(=O)N(c2ccc3c(c2)OCCO3)C1 (stereo not given),-20.1,
CC(C)CNC(=O)C1CCCN(S(=O)(=O)c2ccc(-n3cnnn3)cc2)C1 (stereo not given),-8.75,
CC(=O)c1ccc(N2CCN(C(=O)c3ccc(Cl)c(S(=O)(=O)NC4CC4)c3)CC2)c(F)c1,-29.7,
CC1C(=O)C(C)C(c2ccc(O)cc2)NC1c1ccc(O)cc1 (stereo not given),18.1,
COc1cc(OC)c(N2CC(C(=O)Nc3cc(Cl)ccc3N3CCOCC3)CC2=O)cc1Cl (stereo not given),2.85,
Cc1cccc(C)c1Nc1nnc(SCC(=O)NCCCN2CCCC2=O)s1,-6.62,
Cc1ccccc1-c1n[nH]c(=S)n1C,5.07,
Cc1ccc(C)c(S(=O)(=O)n2cnc3ccccc32)c1,8.47,
O=c1c2[nH]c3ccc(Cl)cc3c2ncn1Cc1ccccn1,3.64,
Cc1ccc(S(=O)(=O)N(Cc2ccccc2)c2ccccn2)cc1[N+](=O)[O-],3.26,
O=C(COC(=O)c1ccco1)Nc1ccc(Cl)cn1,23.5,
CCn1c2ccccc2c2cc(NC(=O)COC(=O)c3cc(S(=O)(=O)N4CCCCC4)ccc3Cl)ccc21,18.2,
COc1ccc2[nH]c(C)c(CCN(Cc3cccs3)C(=S)Nc3ccccc3OC)c2c1,,13 µM (active)
COc1ccc(NC(=O)CN2C(=O)C(c3ccccc3)=NC23CCCCCC3)cc1OC,,23.1 µM (active)
COc1cc(OC)cc(-c2sc3ccc(OC)cc3c2-c2ccc3cc[nH]c3c2)c1,0,
O=C1[C@@H](c2ccccc2)[C@@H](c2ccccc2)N1c1cccnc1,17.2,
CCCCN1C(=O)C(C)=C(C)C1OCCc1ccc(OC)c(OC)c1 (stereo not given),-6.77,
COC(=O)c1ccc(CN2CCCC(C(=O)Nc3cccc(-n4cnnn4)c3)C2)cc1 (stereo not given),,16.4 µM (active)
